From PubChem
NS1 inh: inhibitors of influenza NS1 protein function; Potency, µM (highest dose often 46.1 µM), inactives show at the highest dose activity, positive = more growth; 0.4% of 270,000 active; AID 2326; note: potency is the fitted concentration of half-maximal effect; actives are rising curves; nearly all actives have a fitted effect of over 50% in size
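Read-out: OD600 growth recovery of NS1-expressing budding yeast. Cells grown overnight at 30C in -URA glucose medium, washed, resuspended and diluted 1:100 in 2% galactose assay medium, pH 6.0. Same strain lacking NS1 served as positive control.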
Shiga toxin inh: Shiga toxin inhibition | 9.2% of 290,000 active | Vero cells, Shiga toxin protein synthesis inhibition reporter | AID 2315 | inhibition, % at 38.7 µM; in the data active = inhibition mostly above about 28%, no sharp cut-off; inactive = mostly below about 43%; note: 0% is about no effect
Pf growth 48h: inhibits P. falciparum growth in the first generation, 48 h. P. falciparum luciferase growth in erythrocytes, 48 h. Potency, µM (top dose mostly 28.7 µM), for inactives: at the top dose activity change, negative = inhibition, usual class: inhibitors. 5.9% of 310,000 active; active = well fitted inhibition curve with a large enough effect; inconclusive = small, poorly fitted or top-dose-only effect, or another doubt; inactive = no such curve, though single readings can be large or run the other way; note: potency is the fitted concentration of half-maximal effect; % is set by controls: 0 for no effect and ±100 for the full control effect
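A one-generation exposure of luciferase-tagged malaria parasites in RPMI 1640/Albumax erythrocyte culture, 37 C and 5% CO2. Inhibition is inferred from decreased luminescence after adding detection reagent.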
SARS PLP yeast: inhibitors of SARS-CoV papain-like protease in yeast | S. cerevisiae expressing SARS-CoV PLpro, growth rescue | Potency, µM (highest dose often 32.9 µM), for inactives: at the highest dose activity, positive = growth rescue, usual class: activators | 0.19% of 330,000 active; note: potency is the fitted concentration of half-maximal effect; 0% is about no effect; nearly all actives have a fitted effect of over 55% in size
Pf growth 96h: inhibits malaria parasite growth, 96 h; P. falciparum luciferase reporter growth, 96 h; Potency, µM (highest dose often 28.7 µM), inactives show top-dose activity change, negative = inhibition, usual class: inhibitors; 6.9% of 320,000 active; active = well fitted inhibition curve with a large enough effect; inconclusive = small, poorly fitted or top-dose-only effect, or another doubt; inactive = no such curve, though single readings can be large or run the other way; note: potency is the fitted concentration of half-maximal effect; % is set by controls: 0 for no effect and ±100 for the full control effect
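Readout is luminescence from an integrated firefly luciferase in P. falciparum. Red cells, 2% hematocrit and 0.05% parasitemia final, were cultured with compound through two parasite generations (96 hours) at 37 C, 5% CO2.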
Cycloheximide cs: counter-screen for Shiga toxin inhibitors: cycloheximide protein synthesis inhibition; max response, %; 12% of 300,000 active; cell reporter, cycloheximide protein synthesis inhibition counterscreen; in the data active = max response mostly above about 13%, no sharp cut-off; inactive = mostly below about 14%; note: read at 38.3 µM for the half of the compounds with a filed dose; 0% is about no effect
* hit, by the source's call; i = inactive; ? = inconclusive; nt = no result shown; + = active, no number. Compounds with a hit are over-represented: about 21% of the library has one in this group of screens. Unless noted, calls come from the whole dose curve.

SMILES | NS1 inh | Shiga toxin inh | Pf growth 48h | SARS PLP yeast | Pf growth 96h | Cycloheximide cs
Cc1cccc(C(=O)OCC(=O)N2CCN(C(=O)c3ccco3)CC2)c1O | nt | nt | nt | -3.4% | nt | nt
COc1ccccc1C(=O)NC(=O)COc1ccc(Cl)cc1Cl | nt | nt | -3.1% | -11.8% | 23.6% | nt
CCCCN(CCCC)C(=O)c1nsnc1-c1ccccc1O | -55.9% | 18.9 | -2.3% | -3.6% | nt | -3.6
O=C(CCc1nnc(-c2ccc3c(c2)OCO3)o1)NC(c1ccccn1)C(F)(F)F (stereo not drawn) | 1.1% | 63.9* | 60.0% | -0.2% | 3.1% | 37.9*
CC1(C)CC(=O)C=C(c2ccc(F)nc2)C1 | nt | nt | 27.3% | -0.2% | 0.8% | nt
CCOC(=O)NNC(=O)NCCCCCCNC(=O)NNC(=O)OCC | 5.0% | -19.6 | 3.0% | 0.0% | 20.3% | -2.5
COc1cccc(-n2cc(CNCc3c(C(=O)N(C)C)nc4ccc(Cl)cn34)cn2)c1 | -1.2% | 10.5 | 8.28µM* | 0.6% | ? | 2.2
COc1ccc(N2C(=O)C(CN3CCN(C)CC3)C2c2ccccc2)cc1 (stereo not drawn) | 4.8% | -11.8 | -14.7% | 0.5% | 0.3% | -3.5
Cc1ccc(NC(=O)CN2CCCCCC2)cc1Br | nt | 73.1 | 16.8% | 5.7% | ? | 18.7*
CCn1c(SCC(=O)Nc2nncs2)nnc1-c1ccco1 | -2.1% | -0.9 | -14.6% | 1.6% | 8.0% | -3.5
CCOC(=O)c1ccccc1NC(=O)COC(=O)CCC(=O)c1ccc(C)cc1 | nt | nt | -9.9% | -3.3% | 19.9% | nt
O=C(NCCc1ccc(Cl)cc1)c1cc2ccccn2n1 | -43.4% | 60.2 | -12.5% | -2.3% | 11.3% | 24.7*
Cc1cc(OCc2cc(C(=O)N(C)C3CCOC3)no2)cc(C)c1Cl (stereo not drawn) | -31.5% | 77.6* | 6.0% | 8.5% | 70.3% | 48.9*
C[n+]1cccc2c(Br)ccc([O-])c21 | 2.4% | -7.6 | ? | -0.1% | 2.33µM* | -1.1
Cc1ccc(C)c(NC(=S)N2CCN(CCO)CC2)c1 | 10.6% | 2.3 | 7.8% | 15.9% | 39.7% | -4.2
S=C(NCCc1ccccc1)NCc1cccs1 | -17.5% | + | 48.5% | 11.8% | 27.9% | 54.4*
O=C(c1ccco1)N1CCN=C1SCc1ccc(F)cc1 | -41.7% | -5.1 | -13.9% | 0.3% | 47.3% | -4.8
COc1ccc(NC2=Nc3ccccc3CC2)cc1 | 1.1% | 85.8 | 189.1% | 9.9% | ? | 23.3*
CN(C)c1ccc(C(=O)N(Cc2ccccc2)Cc2ccccc2)cc1 | -1.2% | -6.6 | -4.2% | -9.4% | 14.7µM* | -3.8
C[C@H](NC(=O)[C@@H](N)Cc1ccc(O)cc1)C(=O)NCC(=O)N[C@H]1CSSC[C@@H](C(=O)O)NC(=O)[C@H](CO)NC(=O)[C@H]([C@@H](C)O)NC(=O)[C@H](Cc2ccccc2)NC(=O)[C@H]([C@@H](C)O)NC(=O)[C@H](CCCCN)NC(=O)[C@H](Cc2c[nH]c3ccccc23)NC(=O)[C@H](Cc2ccccc2)NC(=O)[C@H](Cc2ccccc2)NC(=O)[C@H](CC(N)=O)NC(=O)[C@H](CCCCN)NC1=O | nt | -6.1 | nt | nt | nt | -4.5
COc1ccccc1-n1c(SCC(=O)Nc2cccc(C)c2)nc2c(c1=O)SCC2 | 12.5% | -6.4 | nt | 5.5% | 10.4µM* | -3.6
N#C/C(=C\c1ccc(OC(=O)c2cccs2)cc1)c1nc2ccccc2[nH]1 | -18.0% | 144.7* | 35.4% | -3.0% | ? | 57.9*
c1cc2c(cnc3cscc32)s1 | 17.0% | 19.2 | 20.7% | -0.9% | 60.3% | 16.3*
Cc1cccc(-c2noc(CSc3ccccc3)n2)c1 | 2.1% | 67.1* | 127.6% | -6.6% | 54.0% | 44.5*
O=C(N[C@@H](Cc1ccccc1)C(=O)O)c1ccncc1 | 1.7% | -15.6 | 8.3% | 0.8% | 11.9% | -1.4
SMILES | NS1 inh | Shiga toxin inh | Pf growth 48h | SARS PLP yeast | Pf growth 96h | Cycloheximide cs
CC(C)(C)c1ccc(Cn2nnc3c(=O)[nH]c(C4CCCN(C(=O)c5cccs5)C4)nc32)cc1 (stereo not drawn) | -2.7% | 2.5 | ? | -3.6% | 4.15µM* | -3.6
O=C(CC1(CC2=NS(=O)(=O)c3ccccc3N2)CCCC1)NCCc1ccccc1 | -51.1% | 18.2 | ? | -13.5% | -0.2% | 8.5*
Cc1occc1C(=O)N/N=C/C=C\c1ccccc1[N+](=O)[O-] | -4.9% | 69.6* | -0.5% | -0.2% | -16.0% | 30.4*
CCNc1nc(NCC)n2c(SCC(=O)Nc3ccc(CC)cc3)nnc2n1 | nt | nt | 10.4µM* | -7.4% | ? | nt
CCOc1ccc(S(=O)(=O)N/N=C2/CC(c3ccccc3)Oc3ccccc32)cc1 (stereo not drawn) | 1.7% | 32.4 | nt | 2.9% | ? | 29.7*
O=C(NCc1ccco1)c1ccc(Cn2c(=O)c3ccccc3n(Cc3cccc(Cl)c3)c2=O)cc1 | 10.9% | -4.8 | nt | -3.3% | nt | -2.1
COC(=O)c1ccc(NS(=O)(=O)c2ccccc2)o1 | nt | -6.4 | 6.6% | -4.4% | 61.1% | -2.8
Cc1cccc(NC(=S)NCc2cccs2)c1C | -2.2% | -12.6 | 1.4% | ? | -22.4% | 22.1*
CCc1ccc(C(=O)Nn2cnc3ccccc3c2=O)cc1 | -4.1% | 109.0* | 156.4% | -0.6% | 10.5% | 53.6*
N#C/C(=C\c1c[nH]c2ccccc12)C(=O)c1ccc(O)c(O)c1 | 25.0% | nt | nt | nt | nt | nt
Cc1ccc(-c2noc(CSc3ccccc3)n2)cc1 | 1.2% | 76.6* | nt | -10.0% | 81.9% | 33.3*
COc1ccc(NC(=O)CCCn2cnc3ccccc3c2=O)c(OC)c1 | 4.7% | -2.7 | nt | -1.5% | -13.4% | -1.6
COc1ccc(C(=O)O[C@H]2CC[C@@]3(C)[C@H]4CC[C@H]5[C@]3(C[C@]3(O)[C@H]6CN7C[C@H](C)CC[C@H]7[C@](C)(O)[C@]6(O)[C@H](O)C[C@]53O)O[C@]24O)cc1OC | -7.8% | nt | nt | nt | nt | nt
CCOc1cccc(-c2csc(C3COc4ccccc4O3)n2)c1 (stereo not drawn) | -7.5% | 30.5 | 111.3% | 8.4% | 290.0% | 27.7*
Cc1ccc(N2CCCC2=O)cc1S(=O)(=O)N1CCOCC1 | -13.0% | -1.1 | -5.0% | -2.5% | ? | -2.1
C/C(=N\O)C(C)Oc1ccc(Cl)cc1 (stereo not drawn) | nt | -4.4 | i | -1.3% | 14.4% | -1.4
Oc1ccc(NCc2cccs2)cc1 | -1.1% | -2.1 | ? | -8.5% | ? | 24.4*
COc1ccc(Br)cc1/C=C/C(=O)Nc1ccc(C)cc1 | 12.3% | 30.2 | 0.3% | -37.1% | -6.2% | -3.1
Cc1c(C)n(CC(O)CNc2ccccc2)c2ccccc12 (stereo not drawn) | -1.5% | -27.7 | ? | -3.7% | ? | -2.9
CCN1CCN(c2nc3ccccn3c(=O)c2C=O)CC1 | 2.8% | -4.0 | 16.0% | 2.1% | 25.8% | -2.0
COC(=O)C1C(c2ccc(N(C)C)cc2)C(C(=O)OC)S(=O)(=O)CS1(=O)=O (stereo not drawn) | 19.8% | 12.7 | 0.8% | -0.5% | -22.8% | -5.2
